# Giardia FBPA inh: inhibitors of Giardia lamblia fructose-1,6-bisphosphate aldolase | A8B2U2 | purified Giardia FBPA | Potency, µM (series often up to 59.6 µM), inactives show at the highest dose activity, negative = inhibition, usual class: inhibitors | 0.71% of 290,000 active | AID 2451; note: potency is the fitted concentration of half-maximal effect; % is set by controls: 0 for no effect and ±100 for the full control effect; nearly all actives have a fitted effect of over 55% in size
# Target sequence (A8B2U2 whole entry, looked up): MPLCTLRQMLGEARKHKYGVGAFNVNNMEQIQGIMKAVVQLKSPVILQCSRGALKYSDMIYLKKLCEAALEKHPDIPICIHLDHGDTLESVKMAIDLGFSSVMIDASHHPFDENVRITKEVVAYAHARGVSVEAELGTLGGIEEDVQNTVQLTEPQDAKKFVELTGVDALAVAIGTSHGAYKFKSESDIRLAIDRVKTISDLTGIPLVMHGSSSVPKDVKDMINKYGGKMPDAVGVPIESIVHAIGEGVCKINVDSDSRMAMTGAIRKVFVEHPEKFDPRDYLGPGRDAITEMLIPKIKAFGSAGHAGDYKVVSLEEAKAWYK
#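 Giardia FBPA (40 nM reagent) was preincubated 10 min at RT with compound (up to 57.5 uM final), then substrate plus GAPDH/TPI/NAD/arsenate coupling system with diaphorase/resazurin was added; resorufin fluorescence (525/598 nm) was read after 20 min.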
# Cycloheximide cs: counter-screen for Shiga toxin inhibitors: cycloheximide protein synthesis inhibition; max response, %; cell reporter, cycloheximide protein synthesis inhibition counterscreen; 12% of 300,000 active; in the data active = max response mostly above about 13%, no sharp cut-off; inactive = mostly below about 14%; note: read at 38.3 µM for the half of the compounds with a filed dose; 0% is about no effect
# Sm TGR block: inhibitors of Schistosoma mansoni thioredoxin glutathione reductase; Potency, µM (titrated, usually from 114 µM), for inactives: at the highest dose activity change, negative = inhibition, actives largely listed as inhibitors; 3% of 360,000 active; Q962Y6; purified TGR, DTNB reduction, TNB absorbance 405 nm; note: potency is the fitted concentration of half-maximal effect; % is set by controls: 0 for no effect and ±100 for the full control effect; nearly all actives have a fitted effect of over 60% in size
#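 Kinetic colorimetric format: TGR-catalysed, NADPH-driven DTNB reduction monitored via TNB absorbance. Enzyme dispensed at 20 nM; compound exposure 15 min at room temperature before reaction start.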
# TbPYK inhibitor: inhibitors of Trypanosoma brucei pyruvate kinase; TbPYK enzyme, Kinase-Glo Plus ATP luminescence, 45 min; Q57TT1; Potency, µM (series often up to 76.8 µM), inactives show at the highest dose activity, negative = inhibition, actives largely listed as inhibitors; 0.12% of 410,000 active; note: potency is the fitted concentration of half-maximal effect; % is set by controls: 0 for no effect and ±100 for the full control effect; nearly all actives have a fitted effect of over 50% in size
#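 Enzyme and substrate buffer are dispensed first and compound is pin-transferred. ADP at 130 uM final then starts the reaction, which runs 45 min at room temperature. Detection reagent is added for 10 min before luminescence is imaged.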
# Shiga toxin inh: blocks Shiga toxin action in Vero cells; 9.2% of 290,000 active; inhibition, % at 38.7 µM; Vero cells, Shiga toxin protein synthesis inhibition reporter; in the data active = inhibition mostly above about 28%, no sharp cut-off; inactive = mostly below about 43%; note: 0% is about no effect
# LmPK inhibitor: inhibitors of Leishmania mexicana pyruvate kinase; purified LmPK, Kinase-Glo ATP luminescence, 1 h; Potency, µM (titrated, usually from 57.5 µM), for the others: top-dose activity change, negative = inhibition, most hits filed as inhibitors; 0.37% of 290,000 active; AID 1721; note: potency is the fitted concentration of half-maximal effect; % is set by controls: 0 for no effect and ±100 for the full control effect
#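 In 50 mM imidazole pH 7.2 with 7 mM MgCl2, LmPK (0.1 nM) turned over PEP (0.5 mM) and ADP (0.1 mM) for 1 h at room temperature. Luciferase read-out of ATP.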
# * = called active by the depositor; ? = inconclusive; nt = no result shown; [ ] = remark or other dose. Only a selection was taken, and hits are over-represented in it overall. Unless noted, calls come from the whole dose curve; as a rule, active = well fitted curve in the direction sought with a large enough effect; inconclusive = small, poorly fitted or top-dose-only effect, or another doubt; inactive = no such curve, though single readings can be large; an effect the other way counts as inactive or inconclusive.
SMILES,Giardia FBPA inh,Cycloheximide cs,Sm TGR block,TbPYK inhibitor,Shiga toxin inh,LmPK inhibitor
COc1ccc(C(=O)NC2CCc3ccccc32)cc1OC1CCN(C(C)C)CC1 (stereo not drawn),-3%,14*,-31%,-8%,47*,-5%
C=CS(=O)(=O)c1sc(Cl)c(N2CCOCC2)c1[N+](=O)[O-],-3%,16*,0.1µM*,-6%,21,-2%
CN1C(=O)CC(C)(c2ccccc2)C1=O (stereo not drawn),nt,nt,nt,-5%,nt,nt
Cc1cc(C(F)(F)F)nc(-n2cc(-c3cccc(N)c3)nn2)n1,2%,-1,0%,5%,-4,6%
COc1ccccc1CN1CCC2(CC1)CCN(C(=O)c1cccc(F)c1)CC2,3%,nt,nt,-8%,nt,nt
COc1ccccc1C(=O)NNC(=O)c1ccccc1Br,?,13*,4%,4%,nt,-6%
O=C(Nc1ccccc1)c1ccc(-c2ccccc2Cl)o1,-14%,38*,-2%,2%,58,-8%
COc1ccc(/C=N/NC(=S)N[C@H]2CC3CCC2C3)cc1 (stereo partly drawn),-3%,13*,3%,-6%,18,3%
O=C(O)CCCc1nc2ccccc2s1,3%,-2,-3%,-14%,-3,4%
Cc1ccc(NC(=S)N(N)CCO)cc1,-28%,22,0%,-2%,43*,9%
CCOC(=O)c1cnn(-c2ccc([N+](=O)[O-])cc2)c1N,4%,15*,3%,2%,18,-2%
COc1ccc(-c2noc(C3CCCN(C(=O)Nc4ccccc4F)C3)n2)cc1 (stereo not drawn),-4%,38*,7%,4%,24,9%
C=C(CC)C(=O)c1ccc(OCC(=O)O)c(Cl)c1Cl,?,-3,35µM*,-7%,-7,-2%
C=CCN1N=C(/C=C/c2ccc(C)cc2)CCC1=O,0%,35*,-7%,8%,92*,-3%
Cc1cccc(C)c1OCc1cc(C(=O)N2CCN(c3ccc(F)cc3)CC2)no1,nt,52*,-4%,1%,109*,-4%
CCc1nnc(NC(=O)c2cccc(NC(=O)C(C)C)c2)s1,4%,45*,1%,-8%,67,-6%
CCOC(=O)c1cc2c(=O)n3ccccc3nc2n(C(C)C)c1=NC(=O)c1cc2ccccc2o1,nt,nt,-3%,5%,nt,nt
CCN(CC)S(=O)(=O)c1cccc(NC(=O)c2ccc(Br)cc2)c1,-6%,7,5%,3%,11,3%
O=C(c1coc2ccc(O)cc12)C1CC1,3%,25*,0%,1%,58*,-2%
O=C(c1ccco1)N1CCc2ccccc21,-6%,35*,2%,-3%,66*,-17%
O=C1C(c2ccc(F)cc2)N(CCc2ccc(Cl)cc2)C(=O)CN1C1CCCCCC1 (stereo not drawn),nt,nt,17%,-1%,nt,nt
O=C(O/N=C1\CCCc2ccccc21)c1cccs1,-7%,36*,-1%,-10%,70*,?
Cc1ccc(C)c(NC(=O)COC(=O)c2nc(Cl)ccc2Cl)c1,nt,nt,-1%,-9%,nt,nt
CC(CC(=O)N1CCc2ccccc21)c1ccccc1 (stereo not drawn),-1%,18*,-2%,-10%,36,2%
COC(=O)CNC(=O)c1cccc(-c2ccc(OC)cc2)c1,-1%,36*,nt,-4%,80*,1%
CN(Cc1ccccc1)C(=O)COc1ccc(Br)cc1Cl,-4%,20*,-6%,-10%,38,13%
COCC(C)n1c(C)cc(C(=O)CSc2nc3ccccc3c(=O)[nH]2)c1C (stereo not drawn),-3%,16*,0%,-15%,45,-1%
O=C(CSc1nc2ncccc2[nH]1)c1ccc2c(c1)OCO2,1%,39*,3%,0%,43*,-3%
CCC1=C2CC[C@H]3C(=O)N(C)C(=O)[C@H]3[C@H]2[C@@]2(C)C(=O)N(CC3CC3)C(=O)N2C1=O,5%,nt,nt,nt,nt,nt

# From PubChem BioAssay
